Consider 102 compounds from ChEMBL document CHEMBL3988442, “University of Dundee, Small-Polar-MMV Screening Library” (2021).

Molecules are shown by their SMILES. The campaign covered roughly 48,000 compounds. About 13,000 (27%) showed an effect of 50% or more. Some of the results follow.

The assay has as its system Wolbachia pipientis. Nature of the assay: Anti-Wolbachia Cell-Based Screen. More on the design: scale not given: in the data most compounds retested in dose-response had high values. As to conditions: 5 µM. The class given is functional.
Consider `COc1ccsc1C(=O)Nc1cc(Br)c(=O)n(C)c1`, for which the “Percent Effect” value is given as -2.156%. The result for `O=C(NCC1CC1)[C@@H]1C[C@@H]2CCN(Cc3ccoc3)C[C@@H]2O1` reads 93.16%. With `CNS(=O)(=O)Cc1ccccc1CNc1ccc(C#N)cn1` the figure was 4.345%; with `Cn1cc(Br)c(=O)c(NS(=O)(=O)c2cc(F)ccc2Cl)c1`, -8.345%. The result for `CCCc1nc(C)cc(N2CCC3(CCC(=O)N(CCOC)C3)CC2)n1` reads 0.7545%; that for `CCc1nc(CN2CCCC(N(C)Cc3cnc(C)s3)C2)no1` (configuration not stated), -6.39%; that for `CC(C)c1ncc(CN2CCC(c3n[nH]cc3C(=O)N(C)C)C2)cn1` (configuration not stated), 128.3%. Regarding `Cc1cccc(CN2C[C@@H]3OCCN(c4ccnc(N(C)C)n4)[C@@H]3C2)c1.O=C(O)C(F)(F)F`, the “Percent Effect” value stood at 91.52%. With `CCc1nc(CC(=O)NCC2(C(N)=O)CCOCC2)cs1` the figure was 13.26%; with `CC(C)(C)c1cc(CN2CCOCC(O)C2)n[nH]1` (configuration not stated), 40.36%.

Regarding `Fc1ccc(CN2CCC3(CC2)CCN(Cc2nccs2)CC3)cc1.O=C(O)C(F)(F)F.O=C(O)C(F)(F)F`, the “Percent Effect” value was 3.556%. Take `CS(=O)(=O)NC[C@]12COC[C@H]1CN(C(=O)c1ccncn1)C2`: the “Percent Effect” value is given as 0.7032%. With `CCOc1ccccc1C(=O)N1CC(=O)N(C2CCC2)CC(O)C1` (configuration not stated) the figure was 90.13%; with `O=C(CN1CCN(c2ncnc3c2CCNCC3)CC1)N1CCCCC1`, -2.249%; with `O=C1CC2(CCCC2)C(=O)N1CC(O)COCc1ccccc1F` (configuration not stated), -41.58%. The result for `N#CCCN(Cc1cccnc1)C(=O)Cc1ccc(-n2cnnn2)cc1` reads -0.659%. Turning to `CC(=O)c1cc(CC(=O)NCc2ccsc2)cs1`, the “Percent Effect” value turned out to be -1.009%.

In the case of `CC(CCn1cccn1)Nc1ccc(-c2nccn2C)nn1` (configuration not stated), the “Percent Effect” value was -7.65%. Turning to `Cc1cc(C(=O)N2CCOC(c3nc(C)n[nH]3)C2)[nH]n1` (configuration not stated), the “Percent Effect” value is -1.43%. The result for `Cc1ccc(S(=O)(=O)N2CC(C)Oc3ncccc32)c(C)c1` (configuration not stated) reads -17.54%. Turning to `COc1ccc(C(C(=O)O)N(C)Cc2ccon2)cc1Cl` (configuration not stated), the “Percent Effect” value was 4.9%. With `CCOCC(=O)NCC1Cn2nnc(-c3cccc(F)c3)c2CO1` (configuration not stated) the figure was -1.189%. The result for `CC(C)(C)OC(=O)N1CC(=O)N(CCc2ccccc2)CC(O)C1` (configuration not stated) reads 114.6%; that for `Cc1nnc(N2C[C@@H](OCC3CCCC3)[C@H]3OCCC[C@H]32)s1.O=C(O)C(F)(F)F`, -7.489%; that for `CN(C)C(=O)N1CCc2onc(C(=O)Nc3cccnc3)c2C1.O=C(O)C(F)(F)F`, -32.01%. The result for `CNC(=O)c1ccc(C2CN(C(=O)COC)CCO2)nc1` (configuration not stated) reads -5.036%.

In the case of `CC(C)[C@@H]1CN(S(=O)(=O)Cc2ccccc2)C[C@H]1NS(=O)(=O)N(C)C`, the “Percent Effect” value was -33.69%.

For the compound `CCc1ncnc2c1CCN(C(=O)c1cccn1C)CC2`, the “Percent Effect” value was -9.929%.

Take `CSCc1cccc(S(=O)(=O)N2CCC(C)CC2)c1`: the “Percent Effect” value is recorded as -3.451%.

On to `CN1C(=O)CC2(CCN(S(=O)(=O)C3CC3)CC2)c2ccccc21`, for which the “Percent Effect” value is listed as 18.32%. On to `Cl.Cn1ccnc1N1CCN(C(=O)Cc2ccc(Cl)cc2)CC1`, for which the “Percent Effect” value amounted to 89.82%. Turning to `COCCCC(=O)NC1(c2cccc(Br)c2)CC1`, the “Percent Effect” value was found to be -6.052%. In the case of `O=C(NCC(O)c1ccsc1)Nc1cccs1` (configuration not stated), the “Percent Effect” value is on record as 136.4%. With `O=C(c1ccccc1)N1CCN(CC2CCOc3ccccc3C2)CC1` (configuration not stated) the figure was -9.678%; with `CCC(C)N(C)CCNC(=O)c1ccccc1OCCOC` (configuration not stated), 91.86%. The result for `CC(C)NC(=O)c1ccc(NC(=O)NC(C)c2ccccn2)cc1` (configuration not stated) reads -7.886%; that for `CC[C@H]1CN(C(=O)c2cccnc2)CC[C@H]1CC(=O)NC1CC1`, 4.498%.

For the compound `CCOc1cc(N2CCN(C(=O)c3ccc(OC)cc3)CC2)nc(C)n1`, the “Percent Effect” value is recorded as 6.189%.

For `COCc1ncn2c1CN(C(=O)c1ccc3ccccc3n1)CC2.O=C(O)C(F)(F)F`, the “Percent Effect” value is 86.38%. With `CC(=O)N(c1ccc(F)cc1)c1nc(CN2CCCC2C(C)C)cs1` (configuration not stated) the figure was -4.339%; with `Cc1cc(C(=O)NCCN2CCCCC2C)nn1C(C)(C)C` (configuration not stated), 107.2%. The result for `CC(C)Nc1nc2c(cc1C(=O)NCC1CC1)CCN(CC1CC1)CC2.O=C(O)C(F)(F)F.O=C(O)C(F)(F)F` reads -7.491%; that for `CC(C)(O)c1cc(CC2(NCc3ccccc3Cl)COC2)no1`, -20.02%.

Consider `CCC(O)Cn1nc(CCSC)nc1-c1ccc2c(c1)OCCO2` (configuration not stated), for which the “Percent Effect” value was -7.02%.

As for `CCN(CC)CCCC(C)NC(=O)c1ccccc1-n1cccn1` (configuration not stated), the “Percent Effect” value is listed as 7.306%. The result for `COc1ccc(OC)c(CNC2CCCN(c3cccnn3)C2)c1` (configuration not stated) reads -14.68%; that for `CN(C)CC(O)Cn1cc(NCc2ccc(Br)cc2)cn1` (configuration not stated), 110.4%; that for `Cc1ccc(=O)n(CC2(O)CCN(Cc3cc(C)c(O)c(C)c3)CC2)n1.O=C(O)CC(O)(CC(=O)O)C(=O)O`, -13.33%. The result for `Cc1cc(CNC(=O)C2CCCN2C(=O)OC(C)(C)C)no1` (configuration not stated) reads -19.91%; that for `O=C(c1ccnnc1)N1CCC2(CC1)CCN(C(=O)c1cccnc1)C2`, 96.42%; that for `CCCNC(=O)CN1CCC(NCc2c(C)nn(C)c2OC)CC1`, -12.27%.

With `Cc1cc(C(=O)NS(C)(=O)=O)ccc1I`, the “Percent Effect” value turned out to be 1.042%. The result for `O=C(c1ccc2c(c1)CCC2)N1C[C@@H](CN2CCOCC2)[C@@H](CO)C1` reads -9.126%; that for `COCCN1CCCC12CCCN(c1nncs1)C2` (configuration not stated), 14.36%.

On to `COCCOc1ccccc1CNCC1COC2(CCCC2)O1` (configuration not stated), for which the “Percent Effect” value is 0.05602%. With `CCNC(=O)N1CCC(NC(=O)NCCCc2cccc(F)c2)C1` (configuration not stated) the figure was -2.549%. With `Cc1cc(C2CCCN2CCCc2nc3ccccc3o2)on1` (configuration not stated) the figure was 8.097%; with `CCCn1cc(-c2cc(C(=O)N(C)C)c3ccc(OC)cc3n2)cn1`, 91.31%. Regarding `COC(=O)c1ccc2ccn(CC3CCCCO3)c(=O)c2c1` (configuration not stated), the “Percent Effect” value is -39.6%. `NC(=O)CC1CCCCN1C(=O)c1ccc2cc[nH]c2c1` (configuration not stated): the “Percent Effect” value is given as -8.838%. With `COC(=O)C1CN(CC(=O)Nc2cccc(OC)c2)c2ccccc21` (configuration not stated) the figure was 10.48%; with `OCCn1cc(CN2CCN(CCOc3ccccc3)CC2)cn1`, -4.681%; with `Cc1ccc(C(=O)NC2CCN(C(=O)Nc3ccncc3)CC2)o1`, 166.8%. With `Cc1nc(N2CCOCC2)sc1C(=O)NCC(C)(C)N1CCCCC1` the figure was 59.39%; with `CCc1noc(CC)c1CNC(=O)Nc1ccc2[nH]nnc2c1`, 5.627%; with `O=C(O)C(F)(F)F.c1cnc(N2C[C@@H]3COC[C@]3(COCC3CCCC3)C2)nc1`, 99.14%. In the case of `Cc1[nH]c(-c2ccccc2)nc1C(=O)N1CC[C@H](CO)[C@@H](O)C1`, the “Percent Effect” value was 5.886%. With `CN1CCN(C[C@H]2OC[C@@H]3CCN(Cc4ccsc4)C[C@@H]32)CC1` the figure was 98.94%; with `COc1cc(-c2nc3c([nH]2)CCCNC3=O)ccc1OC(C)C`, 84.8%. As for `O=C1N(CCCc2ccccc2)CCCC12CCN(C(CO)CO)C2` (configuration not stated), the “Percent Effect” value is listed as 4.777%. The result for `CN(CCC1CCCCO1)c1nncc(-c2ccccc2)n1` (configuration not stated) reads 3.225%; that for `N#Cc1ccc(SCCC(=O)O)cc1`, -2.439%; that for `COCCN1CCO[C@@H]2CN(Cc3ccc(C)s3)C[C@@H]2C1.O=C(O)C(F)(F)F.O=C(O)C(F)(F)F`, -5.835%. The result for `CCOc1ncccc1CNCc1c(C(C)C)nn(C)c1N(C)C` reads 98.21%. With `CCc1nsc(NC2CC(=O)N(C3CC3)C2)n1` (configuration not stated) the figure was 5.167%; with `O=C(CC1CCc2ccccc21)NCCSc1ccccn1` (configuration not stated), -6.128%; with `CCc1c(C)nc2cc(C3CCN(Cc4ccccc4F)C3)nn2c1O` (configuration not stated), -15.15%. Take `CCc1oc(C(=O)NCCSc2ncn[nH]2)cc1CN1CCCC1`: the “Percent Effect” value is 77%. With `O=C1NCCCc2[nH]c(Cc3ccc(F)cc3)nc21` the figure was -3.55%; with `O=C1CCC2(CCCO2)CCN1Cc1noc(C2CCCC2)n1` (configuration not stated), 15.53%.

For the compound `Cc1nc(CN2CCCC3(CCN(c4cnn(C)c4)C3=O)C2)cs1.O=C(O)C(F)(F)F` (configuration not stated), the “Percent Effect” value is 93.19%.

With `CCc1noc(CNCC2CCCN2c2cccnn2)n1` (configuration not stated), the “Percent Effect” value is 129.4%. With `CSCC(=O)N1CCOC(c2nc(C(C)(C)C)n[nH]2)C1` (configuration not stated) the figure was 103.9%; with `O[C@@H]1C[C@H]2CN(Cc3ccccc3Cl)[C@H](Cc3ccccc3)CN2C1`, 117.1%; with `Cc1cnn(C2CCCN(C(=O)c3cc(-c4ccccc4C)n[nH]3)C2)c1` (configuration not stated), -3.414%. The result for `COCC1c2c(cnn2C)CCN1Cc1ccc(F)cc1.O=C(O)C(F)(F)F.O=C(O)C(F)(F)F` (configuration not stated) reads 5.645%; that for `COc1ccccc1CCNC(=O)N1CCCC(c2nncn2C)C1` (configuration not stated), 0.4535%; that for `Cc1nnc(NCc2ccc(F)cc2)o1`, 4.213%. The result for `CC(C)c1ccc(CN2CCC3(CCCN(c4nncs4)C3)C2)cc1.O=C(O)C(F)(F)F` (configuration not stated) reads 37.55%; that for `CCN1C(=O)C(c2ccccc2)CC12CCN(Cc1cccnc1)CC2.O=C(O)C(F)(F)F.O=C(O)C(F)(F)F` (configuration not stated), -2.584%.

As to `COC[C@H]1CC[C@H]2[C@H](CCN2C(=O)c2ccncc2F)O1`, the “Percent Effect” value stood at 114.1%. `CN1C(=O)C(C)(C)COc2cc(NS(=O)(=O)Cc3ccccc3)ccc21`: the “Percent Effect” value is listed as 11.42%. Regarding `CC(C)n1cnnc1CN1C(=O)CCc2ccccc21`, the “Percent Effect” value is given as -28.4%.

Regarding `Cc1cccc(N2CCN(CCCNC(=O)c3nccn3C)CC2)c1`, the “Percent Effect” value is 29.8%. With `FC(F)(F)c1ccc2nc([C@H]3CCN(C4CCCCC4)C3)[nH]c2c1` the figure was 3.029%; with `CC(C)(C)c1ccc(=O)n(CN2CCCC(C(F)(F)F)C2)n1` (configuration not stated), -4.138%; with `COCC(=O)Nc1ccc(Sc2nncn2C)c(Cl)c1`, 2.363%. The result for `CC(C)(N)c1cn([C@@H]2c3ccccc3C3(CCNCC3)[C@H]2O)nn1` reads -37.53%; that for `CCCC(C)C(=O)Nc1ccc(OC)nc1N1CCN(C(C)=O)CC1` (configuration not stated), -14.17%.

For `CSc1ccc(S(=O)(=O)N2CCCCC2CCNC(C)=O)cc1` (configuration not stated), the “Percent Effect” value is reported as -2.003%. Take `CCCC1CN(CC(C)C)C(=O)c2cccnc2O1` (configuration not stated): the “Percent Effect” value was 72.42%. The result for `Cc1cc(C)n(C2CCCN(C(=O)c3cnc4onc(C)c4c3)C2)n1` (configuration not stated) reads 3.729%.
